Here are results for 7 molecules from PubChem BioAssay (NCATS).

Inconclusive results are not listed. The source made the active and inactive calls. Unless noted, calls follow the shape of the dose curve; as a rule, active = well fitted curve in either direction with a large enough effect (not every such curve was filed as active); inconclusive = small, poorly fitted or top-dose-only effect, or another doubt; inactive = flat fitted curve, though single readings scatter.

A short description of test [1]: AP1 Signaling Pathway (AID 357).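 Also: ME-180 reporter cells stimulated with EGF at its EC50 level; % is scaled to controls: 0 for no effect and ±100 for the full control effect.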 In outline: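 In this screen, ME-180 cells in Opti-MEM with 0.5% dialyzed FBS received EC50 EGF and compound titrations for 5 h. AP-1 reporter beta-lactamase was detected via CCF4 ratio, giving AC50 for positive and negative modulators.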
Test [2] addresses Cytochrome P450 1A2 (Homo sapiens) (UniProt P05177). In words: p450-cyp1a2 (AID 410; calls by dose curve; also: potency is read from the fitted curve at half-maximal effect;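 as to activity change, negative = inhibition: -100% = full effect of reference inhibitor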). In outline:
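20nM CYP1A2, 100uM Luciferin-ME (=Km), 100mM KPO4; cpd 10 min RT; +NADPH regen, 60 min RT; stop/detect 20 min; luminescence. Normalized to furafylline 57 uM = full inhibition.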

The nature of test [3]: NFAT Signaling Pathway (AID 444).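 Also: carbachol stimulus at about its EC50 of 1 µM final; % is scaled to controls: 0 for no effect and ±100 for the full control effect.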 The settings on record: Jurkat NFAT-bla M1, carbachol, beta-lactamase ratio, 5 h; at 17.2 µM (top of the series) unless noted. In outline:
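Jurkat cells with NFAT-driven β-lactamase reporter and co-expressed M1 receptor, stimulated with carbachol (final 1 uM, ~EC50), compound titration, 5 h at 37 °C. CCF4 loaded 1 h at RT; 460/530 nm ratio gave %activity and AC50.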

Test [4] is described as follows: Stat Signaling Pathway (AID 446).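 Also: ME-180 cervical cancer cells given 40 pM IL-6 alongside compound; SIE-controlled beta-lactamase reporter measured as 460/530 nm FRET emission ratio; % is scaled to controls: 0 for no effect and ±100 for the full control effect.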 The method in brief:
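Compound effects on IL-6-induced STAT reporter activity were measured in ME-180 cells. After overnight culture, cells were co-treated with 40 pM IL-6 for 5 hrs before beta-lactamase substrate loading at room temperature.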

Test [5] has as its target Glucocorticoid receptor (Homo sapiens) (UniProt P04150). As to the kind of experiment: GR-EFC Redistribution (AID 451; calls by dose curve; also: potency is read from the fitted curve at half-maximal effect). The settings on record: CHO-K1 GR-EFC translocation, beta-gal luminescence, 2 h. In outline: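 CHO-K1 cells expressing nuclear EA and GR-ED fragments of b-gal; compounds titrated up to 46 uM final, 2 h at 37 C. GR nuclear translocation read as complemented b-gal luminescence after 1 h RT detection.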

Test [6] has as its target Mitogen-activated protein kinase 10 (Mus musculus) (UniProt Q61831). In words: JNK3 AlphaScreen Assay (AID 530).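 Also: kinase came from lysate of stimulated human HepG2 cells; signal reports phosphorylation of biotinylated GST-cJun 1-79 at Ser73 with 10 µM ATP; % is scaled to controls: 0 for no effect and ±100 for the full control effect.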 In outline:
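HepG2 lysate (IL-1b/TNFa pre-activated) + biotin-GST-cJun 1-79 + anti-pSer73 cJun; cpd titration, 15 min RT; ATP 10 uM start; Tris pH 7.6, MgCl2, DTT, vanadate; beads in EDTA buffer; AlphaScreen.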

The target of test [7] is 3',5'-cyclic-AMP phosphodiesterase 4B (Homo sapiens) (UniProt Q07343). As to the kind of experiment: qHTS Assay for Inhibitors of PDE-IV (AID 607; active = well fitted activation curve with a large enough effect in the main read-out, with a control signal flat, not every such curve was filed as active; also: % of control where 0% means no effect). The method in brief:
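ACTOne HEK293 cells carry a modified cAMP-gated CNG channel and express endogenous PDE4; plated 1000 cells/well, compounds up to 22.9 uM final. Membrane-potential dye fluorescence (ex 535/em 590) was read; parental cells received 10 uM forskolin + 100 uM RO 20-1724.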

A short description of test [8]: qHTS Assay for Lipid Storage Modulators (AID 1519; calls by dose curve). The note with it: Drosophila S3 cells, BODIPY lipid droplet/cell ratio, laser cytometry, cells loaded with oleic acid; for activity change, negative = inhibition: at 25.7 µM (top of the series). The method in brief:
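Cells seeded at 5,000 per well were treated with compounds over a concentration series and loaded with oleic acid (400 uM, as added). Lipid droplet fluorescence (488 nm excitation, 500-530 nm channel) was read by laser-scanning cytometry and normalized to 20 uM Triacsin C.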

Test [9] concerns the target Glucocorticoid receptor (Homo sapiens) (UniProt P04150). In words: GR-GFP Redistribution (AID 450;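 active = compounds whose dose series gives a full or clear partial fitted curve of increased nuclear translocation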; also: potency is read from the fitted curve at half-maximal effect). The settings on record: U2OS GR-GFP nuclear translocation, laser cytometry, 2 h.
Test [10] deals with Ubiquitin carboxyl-terminal hydrolase 1 (Homo sapiens) (UniProt O94782). As to the kind of experiment: Inhibitors of USP1/UAF1: Pilot qHTS (AID 504865; active = well fitted curve in the direction sought with a large enough effect; an effect the other way counts as inactive or inconclusive;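 also: rhodamine fluorescence freed from ubiquitin-rhodamine substrate followed over time; top concentration of the series differs between compounds; % is scaled to controls: 0 for no effect and ±100 for the full control effect; nearly all actives have a fitted effect of over 35% in size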). In outline:
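Kinetic fluorescence assay: 1nM USP1/UAF1, 15 min compound preincubation, then 150nM Ub-Rho; 480/540 nm.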

Test [11] in a line: S16 Schwann cell viability assay (CellTiter-Glo assay) (AID 624031; active = well fitted curve in the direction sought with a large enough effect; an effect the other way counts as inactive or inconclusive;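 also: cellular ATP luminescence as a viability measure; plate controls were DMSO-treated cells for no effect and cell-free wells for full effect; nearly all actives have a fitted effect of over 70% in size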). In outline:
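Luminescent ATP read-out (CellTiter-Glo) after 24 h compound exposure of native S16 rat Schwann cells at 37 °C. Signals were normalized between cell-free wells and DMSO-treated cells, set as 0% activity.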

Test [12] in a line: S16 Schwann cell PMP22 intronic element firefly luciferase assay (AID 624032; active = well fitted curve in the direction sought with a large enough effect; an effect the other way counts as inactive or inconclusive;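 also: plate controls were DMSO for no effect and PTC124 positive control mean for full effect; nearly all actives have a fitted effect of over 30% in size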). The method in brief: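 Rat S16 Schwann cells stably carrying firefly luciferase driven by a PMP22 intronic element, in 10% FBS, treated 24 h at 37 C. ONE-Glo luminescence normalized to PTC124 control and DMSO (0%); curves classed by r2, magnitude and activity.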
The nature of test [13]: qHTS profiling for inhibitors of Plasmodium falciparum proliferation (AID 504749; active = well fitted curve in the direction sought with a large enough effect; an effect the other way counts as inactive or inconclusive;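 also: 0% = DMSO vehicle and full inhibition = artemisinin control; nearly all actives have a fitted effect of over 60% in size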). The settings on record: P. falciparum in erythrocytes, SYBR Green DNA, 72 h, at 12.8 µM (top of the series). The method in brief: (§1)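 SYBR Green fluorescence (ex 485 nm, em 535 nm) reports parasite DNA after 72 h compound exposure of infected red cells at 0.3% parasitemia, 2.5% hematocrit; signal normalized to 0.29 uM artemisinin and vehicle wells.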

For the next test, the system named is 3D7. The test is described as above. The note with it: P. falciparum in erythrocytes, SYBR Green DNA, 72 h; series mostly up to 12.8 µM. In outline: as §1
The test system of a further test is AS120. The test is described as above. The settings on record: P. falciparum in erythrocytes, SYBR Green DNA, 72 h; series mostly up to 12.8 µM. In outline:
as §1

The test system of the next test is ATS189. The test is described as above. The note with it: P. falciparum in erythrocytes, SYBR Green DNA, 72 h; series mostly up to 12.8 µM. In outline:
as §1

The next test concerns CP217. The description is as above. The note with it: P. falciparum in erythrocytes, SYBR Green DNA, 72 h; series mostly up to 12.8 µM. The method in brief: as §1
Another test concerns CP247. The test is described as above. The note with it: P. falciparum in erythrocytes, SYBR Green DNA, 72 h; series mostly up to 12.8 µM. The method in brief:
as §1

Another test relates to CP250. The test is described as above. The settings on record: P. falciparum in erythrocytes, SYBR Green DNA, 72 h; series mostly up to 12.8 µM. The method in brief:
as §1

Another test has as its system SC27B. The test is described as above. The note with it: P. falciparum in erythrocytes, SYBR Green DNA, 72 h; series mostly up to 12.8 µM. In outline:
as §1

[14] abbreviates: measured here: cell count channel max response.
The mark [15] stands for this setting: measured here: lipid channel max response.

3',5'-cyclic-AMP phosphodiesterase 4B (Homo sapiens), sequence (Q07343 whole entry, looked up): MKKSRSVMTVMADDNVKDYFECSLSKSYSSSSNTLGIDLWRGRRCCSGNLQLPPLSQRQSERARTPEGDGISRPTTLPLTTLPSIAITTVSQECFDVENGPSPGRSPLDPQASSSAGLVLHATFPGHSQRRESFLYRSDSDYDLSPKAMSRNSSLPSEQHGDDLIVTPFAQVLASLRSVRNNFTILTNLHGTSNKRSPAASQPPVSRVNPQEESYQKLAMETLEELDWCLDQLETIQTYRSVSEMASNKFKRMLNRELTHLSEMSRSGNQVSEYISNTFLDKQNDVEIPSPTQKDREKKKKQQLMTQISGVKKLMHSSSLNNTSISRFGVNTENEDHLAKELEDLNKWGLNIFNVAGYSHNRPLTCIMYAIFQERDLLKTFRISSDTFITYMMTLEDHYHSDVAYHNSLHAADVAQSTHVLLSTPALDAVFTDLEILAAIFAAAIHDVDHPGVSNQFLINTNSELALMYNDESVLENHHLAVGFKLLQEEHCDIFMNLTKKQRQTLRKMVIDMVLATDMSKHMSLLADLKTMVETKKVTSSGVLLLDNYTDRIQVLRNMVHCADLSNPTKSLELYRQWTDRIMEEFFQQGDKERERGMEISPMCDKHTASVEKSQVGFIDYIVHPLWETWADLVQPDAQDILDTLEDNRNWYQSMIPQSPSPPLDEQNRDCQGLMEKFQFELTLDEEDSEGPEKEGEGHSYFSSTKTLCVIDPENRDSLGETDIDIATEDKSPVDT
Ubiquitin carboxyl-terminal hydrolase 1 (Homo sapiens), sequence (O94782 whole entry, looked up): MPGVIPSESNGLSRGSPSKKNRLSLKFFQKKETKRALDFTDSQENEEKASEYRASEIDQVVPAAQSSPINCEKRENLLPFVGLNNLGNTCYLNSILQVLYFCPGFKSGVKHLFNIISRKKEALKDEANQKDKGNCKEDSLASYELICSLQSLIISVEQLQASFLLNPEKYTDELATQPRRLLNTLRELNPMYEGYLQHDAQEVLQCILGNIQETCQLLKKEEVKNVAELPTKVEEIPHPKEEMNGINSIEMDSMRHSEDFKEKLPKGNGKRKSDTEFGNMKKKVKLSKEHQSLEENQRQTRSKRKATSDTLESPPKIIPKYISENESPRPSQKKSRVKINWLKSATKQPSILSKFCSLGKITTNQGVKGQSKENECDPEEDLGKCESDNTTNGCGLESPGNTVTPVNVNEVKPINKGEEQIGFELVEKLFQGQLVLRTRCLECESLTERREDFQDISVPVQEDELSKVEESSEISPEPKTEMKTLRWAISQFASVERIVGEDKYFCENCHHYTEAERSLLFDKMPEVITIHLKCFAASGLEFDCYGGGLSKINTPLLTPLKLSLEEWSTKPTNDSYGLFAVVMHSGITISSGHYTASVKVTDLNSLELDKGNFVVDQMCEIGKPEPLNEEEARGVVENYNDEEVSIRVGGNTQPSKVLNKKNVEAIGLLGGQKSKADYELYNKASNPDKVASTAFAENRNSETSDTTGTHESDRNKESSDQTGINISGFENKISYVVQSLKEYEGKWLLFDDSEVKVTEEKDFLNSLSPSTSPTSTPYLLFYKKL
Cytochrome P450 1A2 (Homo sapiens), sequence (P05177 whole entry, looked up): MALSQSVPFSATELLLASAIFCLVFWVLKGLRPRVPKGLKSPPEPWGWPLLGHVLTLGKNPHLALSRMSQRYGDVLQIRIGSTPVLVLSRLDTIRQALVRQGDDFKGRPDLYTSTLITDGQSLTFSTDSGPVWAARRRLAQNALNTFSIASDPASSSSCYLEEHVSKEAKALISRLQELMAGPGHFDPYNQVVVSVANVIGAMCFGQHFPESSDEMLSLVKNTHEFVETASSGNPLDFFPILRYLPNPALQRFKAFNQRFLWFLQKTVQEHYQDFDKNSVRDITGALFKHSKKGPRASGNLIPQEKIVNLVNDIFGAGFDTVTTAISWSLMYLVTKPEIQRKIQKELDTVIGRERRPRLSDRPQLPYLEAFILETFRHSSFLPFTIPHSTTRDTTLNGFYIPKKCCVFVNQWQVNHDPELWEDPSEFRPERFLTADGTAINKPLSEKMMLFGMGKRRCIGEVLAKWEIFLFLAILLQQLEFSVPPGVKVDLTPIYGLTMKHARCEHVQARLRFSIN
Glucocorticoid receptor (Homo sapiens), sequence (P04150 whole entry, looked up, the tested form may be a part): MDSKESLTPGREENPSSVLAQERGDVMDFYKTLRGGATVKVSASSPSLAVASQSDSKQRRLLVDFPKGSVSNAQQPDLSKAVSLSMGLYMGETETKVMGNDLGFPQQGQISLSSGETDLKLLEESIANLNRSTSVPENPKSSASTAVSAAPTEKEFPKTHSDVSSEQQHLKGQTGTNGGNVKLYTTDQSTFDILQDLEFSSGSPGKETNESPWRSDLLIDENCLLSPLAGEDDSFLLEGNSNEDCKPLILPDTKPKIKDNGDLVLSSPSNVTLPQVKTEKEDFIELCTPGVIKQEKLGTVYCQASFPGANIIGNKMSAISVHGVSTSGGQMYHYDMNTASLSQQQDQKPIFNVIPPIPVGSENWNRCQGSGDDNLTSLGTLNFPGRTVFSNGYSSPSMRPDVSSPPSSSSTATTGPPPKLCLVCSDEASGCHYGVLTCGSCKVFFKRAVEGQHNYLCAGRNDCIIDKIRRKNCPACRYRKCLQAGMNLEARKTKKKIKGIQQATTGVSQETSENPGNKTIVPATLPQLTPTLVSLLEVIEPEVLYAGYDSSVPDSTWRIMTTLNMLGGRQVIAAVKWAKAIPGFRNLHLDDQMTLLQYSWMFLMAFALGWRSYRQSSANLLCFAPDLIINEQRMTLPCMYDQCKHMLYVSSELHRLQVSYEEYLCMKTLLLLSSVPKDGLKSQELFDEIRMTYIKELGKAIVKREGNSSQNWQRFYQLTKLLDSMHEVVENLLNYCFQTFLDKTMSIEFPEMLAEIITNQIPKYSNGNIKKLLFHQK

As for `COc1ccc2nccc(C(=O)O)c2c1`, the molecule was classed as inactive in test [1], in test [4] and in test [7]. Moreover, the Potency entry in test [2] and in test [6] was “inactive” in each case. The activity change, negative = inhibition in test [3] is -15.8% (inactive); in [8], 2.98% (inactive). The Potency in test [5] is > 20.6 µM (inactive). In addition, the max response was -10.5% in test [8] (setting [14]) and -9.32% in [8] (setting [15]).
For the molecule `CCC[C@H]1C[C@H](C(=O)N[C@H]([C@@H]2O[C@H](SC)[C@@H](O)[C@H](O)[C@@H]2O)[C@H](C)O)N(C)C1`, the call in test [1], in test [4] and in [7] was inactive. For the same molecule, the Potency result in test [2], in test [6] and in test [10] was “inactive” in each case. The activity change, negative = inhibition in [3] is -5.24% (inactive); in test [8], 0.0766% (inactive). For the same molecule, the Potency in test [9] was > 20.6 µM (inactive). In addition, the max response in [8] (setting [14]) is -10.3%; in test [8] (setting [15]), -10.9%.
Turning to `COc1ccc2c3c([nH]c2c1)[C@@H]1C[C@@H]2[C@@H](C[C@H](O)[C@H](OC)[C@H]2C(=O)O)CN1CC3`, the result in test [1], in [4] and in [7] was inactive. Further, the Potency entry in test [2], in test [6] and in test [10] was “inactive” each time. The activity change, negative = inhibition was -14.4% (inactive) in test [3] and -2.35% (inactive) in test [8]. The Potency in test [9] and in [5] was > 20.6 µM (inactive) in each case. The max response in [8] (setting [14]) was -18.6%; in test [8] (setting [15]), -20%.
On to `Nc1c2ccccc2nc2c(O)cccc12`, for which the call in test [1], in test [4] and in test [7] was inactive. Also, the results for the Potency in [2] and in test [5] were 6.31 µM (active) and > 20.6 µM (inactive), respectively. Also, the results for the activity change, negative = inhibition in test [3] and in test [8] were -1.27% (inactive) and -0.346% (inactive), respectively. Moreover, the Potency entry in test [6] and in [10] was “inactive” each time. For the same molecule, the max response is -4.58% in [8] (setting [14]) and -4.09% in [8] (setting [15]).
`CC(=O)[C@@H]1CC[C@@H]2[C@@H]3C[C@H](C)C4=CC(=O)CC[C@@]4(C)[C@H]3[C@H](O)C[C@]21C`: the molecule was classed as inactive in test [1], in test [4], in test [7] and in [11]. Moreover, the Potency result (in test [2]; in test [6]; in test [10]; in [12]; in the test on 3D7; in the test on AS120) was “inactive” throughout. Further, the Potency result in the test with ATS189, in the test on CP217, in the test with CP247, with CP250 and in the test with SC27B was “inactive” throughout. The values for the activity change, negative = inhibition in test [3] and in test [8] were -5.99% (inactive) and -5.46% (inactive), respectively. Besides, the Potency in test [9] is 0.0015 µM (active). The max response was -5.95% in test [8] (setting [14]) and -15.5% in test [8] (setting [15]). Moreover, the figures for the activity, negative = inhibition in test [13] (parasite line A) and in [13] (parasite line B) were 0.756% (inactive) and -6.03% (inactive), respectively.
Consider `CN(C)CCCO[C@H]1[C@@H]2OC(C)(C)O[C@@H]2O[C@@H]1[C@H](O)CO`, for which the molecule was called inactive in test [1], in test [4] and in test [7]. Moreover, the Potency result in test [2], in [6] and in test [10] was “inactive” in each case. Also, the activity change, negative = inhibition in test [3] was -2.11% (inactive); in test [8], 0.679% (inactive). For the same molecule, in test [9], the Potency was > 20.6 µM (inactive). Besides, the max response in test [8] (setting [14]) is -1.4%; in test [8] (setting [15]) it was -0.368%.
As to `C#C[C@@]1(O)CC[C@@H]2[C@@H]3CCC4=CC(=O)CC[C@@H]4[C@H]3CC[C@]21C`, the molecule was classed as inactive in test [1], in test [4] and in test [7]. Also, the Potency entry in test [2], in test [6] and in test [10] was “inactive” each time. Further, the figures for the activity change, negative = inhibition in test [3] and in test [8] were -7.42% (inactive) and -2.83% (inactive), respectively. Besides, the results for the max response in test [8] (setting [14]) and in [8] (setting [15]) were -8.09% and -9.96%, respectively.
